The results in this text go back to the OligoGym collection.
Further: reference of the scale not given here.

The first test deals with GPX2. Put plainly: pooled miR-30 sensor sort-seq; sequence = guide strand. Particulars: shRNA.
TTTTGGACAAGGGTGAAGGTGG returned a sensor-assay potency score (higher = more potent) of -0.672.

Sequence TTCCAGGCCACATCTGAGCGGC returned a sensor-assay potency score (higher = more potent) of -0.521.

As to TTGGACAAGGGTGAAGGTGGGC, the sensor-assay potency score (higher = more potent) is 0.00355.

Sequence TATTGGTCTCTTCTAGCAGAGT had a sensor-assay potency score (higher = more potent) of -1.55.

Consider TCACATTTTTGGACAAGGGTGA, for which the sensor-assay potency score (higher = more potent) was determined as 0.0993.

The target in a further test is GRAMD1B. The description is as above. Particulars: shRNA.
TTGTAGAAGAGCATCATGTTAA: the sensor-assay potency score (higher = more potent) is -0.883.

Turning to AACATCATCATATATGTCCTAT, the sensor-assay potency score (higher = more potent) was -0.649.

Turning to TATCGTGGTACTTTTGTTGGGA, the sensor-assay potency score (higher = more potent) was found to be 0.623.

TTTTCTTCACTTTCCGACGTGT: the sensor-assay potency score (higher = more potent) is 0.0883.

TTGTCTGTGCATCTCAGCCAAA: the sensor-assay potency score (higher = more potent) is -1.36.

TTGTCATTGAAGTCCAGTGAAG displayed a sensor-assay potency score (higher = more potent) of -1.36.

With TACATGGTCTGTGTCTCCCTGA, the sensor-assay potency score (higher = more potent) came to 0.155.

Sequence TTTTTGGAGCTCAGTATCGTGG displayed a sensor-assay potency score (higher = more potent) of -1.12.

Regarding TTCTTGGAGCCTTAGACCCTGC, the sensor-assay potency score (higher = more potent) is -0.896.

Turning to TAACACATTATACCAACTCTGG, the sensor-assay potency score (higher = more potent) is -0.853.

As for TTGTGTAGAAGTAGTCATGGTA, the sensor-assay potency score (higher = more potent) was 0.548.

TTGGTCTCTATGCTGCTCTTGG gave a sensor-assay potency score (higher = more potent) of -0.389.
